Data on 30 compounds can be found in PubChem BioAssay (NCATS).

“And” between values parts separate entries of the source, which are not always exact repeats. Equal entries are not always repeated. Inconclusive results are not listed. Some compounds were tested as several samples or in several runs, with calls that do not always agree. The source made the active and inactive calls. The call rests on the fitted dose curve; in most records, active means well fitted curve in the direction sought with a large enough effect; inconclusive means small, poorly fitted or top-dose-only effect, or another doubt; inactive means no such curve, though single readings can be large; an effect the other way counts as inactive or inconclusive.

Experiment [1] addresses Cytochrome P450 3A7 (Homo sapiens) (UniProt P24462). The experiment is described as follows: Cytochrome P450 family 3 subfamily A member 7 (CYP3A7) small molecule antagonists: luciferase biochemical qHTS assay (AID 1963596). Further: on the % scale 0 is the no-effect control and ±100 the full control effect; nearly all actives have a fitted effect of over 40% in size. The gist of the method:
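Recombinant CYP3A7 P450-Glo luminescent assay: enzyme-proluciferin substrate mix preincubated with compound 10 min at room temperature, reaction started with NADPH regeneration system for 1 h. Luciferin detected by luminescence; ketoconazole as positive control.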
For orientation: qHTS replaces the single test concentration by a dilution series.

Experiment [2] is described as follows: Viability qHTS for spleen associated tyrosine kinase inhibitor (SYKi) naive MV4-11 cells (AID 1963823). Further: nearly all actives have a fitted effect of over 40% in size. Further: potency means the concentration at half of the fitted maximal effect. The essentials: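 SYK inhibitor-naive MV4-11 cells, 500 per well, exposed to compounds for 72 hr at 37 C, 5% CO2. Viability read as CellTiter-Glo luminescence after 10 min at room temperature.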
A short description of experiment [3]: Viability qHTS for spleen associated tyrosine kinase inhibitor (SYKi) drug resistant MV4-11 cells (AID 1963824). Further: nearly all actives have a fitted effect of over 35% in size. Further: potency means the concentration at half of the fitted maximal effect. The essentials: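 SYK-inhibitor-resistant MV4-11 AML cells were seeded at 500 per well onto compound and cultured 72 hours (37 °C, 5% CO2). CellTiter-Glo was then added, and after 10 min at room temperature, luminescence gave viability.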
Experiment [4] is described as follows: Quantitative highthroughput screen to assess conditional lethalithy of NOMO1 cells grown in RPMI1640 with dialyzed fetal bovine serum (RPMI+ds) (AID 1963877).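 Further: series mostly up to about 46 µM; 100% = DMSO control wells and 0% = empty wells; nearly all actives have a fitted effect of over 30% in size.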 The gist of the method:
(§1)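 Each medium arm—HPLM with 10% dialyzed FBS, or RPMI1640 with 5 mM glucose and 10% untreated or dialyzed FBS—was screened against an 11-point, 3-fold compound titration for 48 h at 37 °C, with CellTiter-Glo luminescence as endpoint.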

Experiment [5] is described as follows: Quantitative highthroughput screen to assess conditional lethalithy of NOMO1 cells grown in Human Plasma-Like Medium with dialyzed fetal bovine serum (HPLM+ds) (AID 1963878). Further: nearly all actives have a fitted effect of over 35% in size. Further: potency means the concentration at half of the fitted maximal effect.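 On Viability: 100% = DMSO wells and 0% = empty wells on each plate.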 The essentials:
as §1

Experiment [6] can be described thus: Quantitative highthroughput screen to assess conditional lethalithy of P12 Ichikawa cells grown in Human Plasma-Like Medium with dialyzed fetal bovine serum (HPLM+ds) (AID 1963879). Further: nearly all actives have a fitted effect of over 35% in size. Further: potency means the concentration at half of the fitted maximal effect. On Viability: series mostly up to about 46 µM. The following applies: Potency: viability. The essentials: as §1
A short description of experiment [7]: Quantitative highthroughput screen to assess conditional lethalithy of P12 Ichikawa cells grown in RPMI1640 with dialyzed fetal bovine serum (RPMI+ds) (AID 1963880). Further: nearly all actives have a fitted effect of over 35% in size. Further: potency means the concentration at half of the fitted maximal effect.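 On Viability: 100% = DMSO wells and 0% = empty wells on each plate.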 Particulars: Potency: P12-Ichikawa viability. The gist of the method: as §1
Experiment [8] is described as follows: Quantitative highthroughput screen to assess conditional lethalithy of P12 Ichikawa cells grown in RPMI1640 with untreated serum (RPMI+s) (AID 1963881). Further: nearly all actives have a fitted effect of over 35% in size. Further: potency means the concentration at half of the fitted maximal effect.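 On Viability: series mostly up to about 46 µM; 100% = DMSO wells and 0% = empty wells without cells.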 Particulars: Potency: viability. The essentials: as §1
A short description of experiment [9]: Quantitative highthroughput screen to assess conditional lethalithy of SEM cells grown in Human Plasma-Like Medium with dialyzed fetal bovine serum (HPLM+ds) (AID 1963882). Further: nearly all actives have a fitted effect of over 35% in size. Further: potency means the concentration at half of the fitted maximal effect. On Viability: series mostly up to about 46 µM. The gist of the method:
as §1

Experiment [10] is described as follows: Quantitative highthroughput screen to assess conditional lethalithy of SEM cells grown in RPMI1640 with unreated serum (RPMI+s) (AID 1963883). Further: nearly all actives have a fitted effect of over 35% in size. Further: potency means the concentration at half of the fitted maximal effect.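 On Viability: 100% = DMSO wells and 0% = empty wells without cells.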 The essentials: as §1
A short description of experiment [11]: Quantitative highthroughput screen to assess conditional lethalithy of SEM cells grown in RPMI1640 with dialyzed fetal bovine serum (RPMI+ds) (AID 1963884). Further: nearly all actives have a fitted effect of over 35% in size. Further: potency means the concentration at half of the fitted maximal effect.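 On Viability: series mostly up to about 46 µM; 100% = DMSO control wells and 0% = empty wells without cells.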 The essentials: as §1
The nature of experiment [12]: Cellular viability qHTS for adrenocortical cancer (ACC) cell line SW-13 (AID 1963989). Further: nearly all actives have a fitted effect of over 65% in size. Further: potency means the concentration at half of the fitted maximal effect.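 On activity (max response): cells grown in serum-free medium with ITS supplement; on the % scale 0 is the no-effect control and ±100 the full control effect.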 Particulars: SW-13 ACC cells viability, CellTiter-Glo, 48 h; activity (max response): stronger effect = lower value. The essentials: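 Luminescent ATP read-out (CellTiter-Glo, 20 min at room temperature) measured metabolically competent SW-13 cells after 48 h compound treatment. Final concentrations spanned up to 46 uM; bortezomib served as positive control.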

Experiment [13] is described as follows: Cellular viability qHTS for adrenocortical cancer (ACC) cell line NCI-H295R (AID 1963990). Further: nearly all actives have a fitted effect of over 60% in size. Further: potency means the concentration at half of the fitted maximal effect. The gist of the method:
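IC50 and maximal efficacy derive from four-parameter logistic modelling of titration curves, with reads scaled between DMSO-only wells (0%) and doxorubicin hydrochloride (100% inhibition). Compounds spanned up to 46 uM over 48 h.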

Chain of Cytochrome P450 3A7 (Homo sapiens) (P24462 whole entry, looked up): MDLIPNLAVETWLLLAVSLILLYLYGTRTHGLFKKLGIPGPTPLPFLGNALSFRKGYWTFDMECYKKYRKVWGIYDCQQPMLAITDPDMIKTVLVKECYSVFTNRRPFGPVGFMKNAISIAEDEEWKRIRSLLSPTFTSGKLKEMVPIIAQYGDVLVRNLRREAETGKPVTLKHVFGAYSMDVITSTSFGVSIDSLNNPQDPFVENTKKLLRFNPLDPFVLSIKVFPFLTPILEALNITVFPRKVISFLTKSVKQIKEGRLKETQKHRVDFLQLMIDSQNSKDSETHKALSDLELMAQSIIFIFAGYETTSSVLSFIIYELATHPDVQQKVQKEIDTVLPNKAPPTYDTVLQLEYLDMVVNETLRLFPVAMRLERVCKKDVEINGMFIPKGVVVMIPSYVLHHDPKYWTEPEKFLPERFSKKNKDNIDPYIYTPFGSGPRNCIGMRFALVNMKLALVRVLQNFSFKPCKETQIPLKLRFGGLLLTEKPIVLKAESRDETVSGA

Regarding `Cc1nc2c([nH]1)CCN(C(=O)c1ccc(NC(=O)c3ccccc3-c3ccccc3)cc1)c1ccccc1-2`, the Potency result in experiment [1], in [4], in [5], in [6], in experiment [7] and in experiment [8] was “inactive” throughout. The Potency entry in [9], in experiment [10] and in [11] was “inactive” throughout. The Potency in experiment [2] was 18.4 µM (active); in experiment [3] it was 13.2 µM (active). In experiment [12], the activity (max response) was -19.1% (inactive).
Turning to `COc1cccc2cc(-c3nc(C4CCC(C(=O)O)CC4)n4ncnc(N)c34)[nH]c12` (stereo unspecified), the Potency entry in experiment [1] is “inactive”. Moreover, the Potency in experiment [2] is 461 nM (active) and 366 nM (active); in experiment [3], 580 nM (active) and 461 nM (active); in experiment [6], 296 nM (active); in [8] it was 590 nM (active); in experiment [9], 590 nM (active); in experiment [10], 935 nM (active). Also, the Potency in [11] was 1180 nM (active).
With `NCCOc1cc(C(=O)Nc2cc(OCCN)c3ccccc3n2)nc(C(=O)Nc2cc(OCCN)c3ccccc3n2)c1`, the Potency result in experiment [1] and in [5] was “inactive” each time. The Potency was 1.3 µM (active) and 1.66 µM (active) in [2]; 2.59 µM (active) and 3.72 µM (active) in experiment [3].
With `CN(C)C(=O)COC(=O)Cc1ccc(OC(=O)c2ccc(N=C(N)N)cc2)cc1`, the Potency entry in [1], in experiment [2] and in experiment [13] was “inactive” in each case. In addition, the Potency entry in experiment [3] was “inactive and 7.42 µM (active)”; in [5] it was 20900 nM (active). Further, in experiment [12], the activity (max response) is 3.47% (inactive) and -2% (inactive).
With `O=C(Cc1ccc(-c2ccc(OCCN3CCOCC3)cc2)cn1)NCc1ccccc1`, the Potency entry in [1] is “inactive”. Moreover, the Potency was 231 nM (active) and 93.4 nM (active) in experiment [2]; 206 nM (active) and 105 nM (active) in [3]; 33.2 nM (active) in [6]; 37.2 nM (active) in experiment [7]; 37.2 nM (active) in [8]; 26.4 nM (active) in experiment [9]. The Potency in [10] is 26.4 nM (active); in experiment [11], 29.6 nM (active); in [12], 199 nM (active); in [13] it was 178 nM (active).
As for `CCCCCC[C@@H](CCC)C(=O)O`, the Potency entry in experiment [1], in experiment [2] and in [3] was “inactive” in each case. In addition, the activity (max response) in [12] is 6.05% (inactive).
Consider `CN(C)CCN(Cc1ccsc1)c1ccccn1`, for which the Potency result in [1], in [2] and in [3] was “inactive” in each case. Further, the activity (max response) in experiment [12] is 6.67% (inactive).
For `NC(=O)C1(N2CCCCC2)CCN(CCCC(=O)c2ccc(F)cc2)CC1`, the Potency result in experiment [1], in experiment [2] and in experiment [3] was “inactive” throughout. In addition, the activity (max response) in experiment [12] is 1.85% (inactive).
On to `CCCCC(CC)COC(=O)c1ccccc1O` (stereo unspecified), for which the Potency entry in experiment [1] is “inactive”. Also, the Potency is 0.596 µM (active) in [2] and 5.96 µM (active) in [3]. Moreover, the activity (max response) in [12] was 7.38% (inactive).
The corresponding values for `CC(C)(C)C(=O)OCOC(=O)C1N2C(=O)CC2S(=O)(=O)C1(C)C` (stereo unspecified) are “inactive”, “inactive”, “inactive” and 14.5% (inactive).
As for `OCCN1C[C@H](O)[C@@H](O)[C@H](O)[C@H]1CO`, the Potency result in experiment [1], in [2] and in experiment [3] was “inactive” each time. Besides, the activity (max response) in experiment [12] is 9.26% (inactive) and -11.1% (inactive).
Take `CC1(C)S[C@@H]2[C@H](NC(=O)C(C(=O)O)c3ccccc3)C(=O)N2[C@H]1C(=O)O` (stereo partly specified): the Potency entry in experiment [1], in experiment [2] and in experiment [3] was “inactive” throughout. In addition, the activity (max response) in experiment [12] is 3.14% (inactive).
Regarding `CC(=O)N/N=C/c1ccc([N+](=O)[O-])o1`, in experiment [1], the Potency result is “inactive”. In addition, the Potency is 18.8 µM (active) in [2] and 23.7 µM (active) in experiment [3]. In addition, the activity (max response) in experiment [12] is 2.1% (inactive).
In the case of `C[C@H](Nc1ncnc2nc[nH]c12)c1cc2cccc(Cl)c2c(=O)n1-c1ccccc1`, in [1], the Potency entry is “inactive”. The Potency was 11.8 µM (active) in experiment [2]; 5.8 µM (active) and 6.61 µM (active) in experiment [3]. Moreover, the activity (max response) in [12] is -1.12% (inactive).
Turning to `COc1cc(C=O)ccc1O`, the Potency entry in [1], in [2] and in experiment [3] was “inactive” in each case. Besides, the activity (max response) in experiment [12] was 3.08% (inactive).
Regarding `COC(=O)c1ccc(NC(C)=O)cc1OC`, the Potency result in [1], in [2] and in experiment [3] was “inactive” each time. Also, in experiment [12], the activity (max response) is -6.56% (inactive).
In the case of `C=CCn1c(=O)n([C@@H]2O[C@H](CO)[C@@H](O)[C@H]2O)c2nc(N)[nH]c(=O)c21`, the Potency entry in experiment [1], in [2] and in experiment [3] was “inactive” throughout. Also, in experiment [12], the activity (max response) is 10.8% (inactive).
`CCN1CCCC1=O`: the Potency entry in experiment [1], in experiment [2] and in experiment [3] was “inactive” in each case. Also, the activity (max response) in experiment [12] was 9.62% (inactive).
For `CCCC(O)C(CC)CO` (stereo unspecified), the Potency entry in [1], in experiment [2] and in [3] was “inactive” each time. Further, the activity (max response) in experiment [12] is 8.36% (inactive).
In the case of `Cc1ccc2c(n1)Oc1ccc(C(C)C(=O)OCC(=O)N(C)C)cc1C2` (stereo unspecified), the Potency result in [1] and in experiment [3] was “inactive” throughout. In addition, the Potency in experiment [2] is 11.9 µM (active). In addition, the activity (max response) in experiment [12] is -7.34% (inactive) and -9.36% (inactive).
For `C=C1[C@H](CO)[C@@H](O)C[C@@H]1n1cnc2c(=O)[nH]c(N)nc21`, the Potency result in experiment [1] and in experiment [3] was “inactive” in each case. Further, in [2], the Potency entry was “inactive and 16.4 µM (active)”. Besides, in experiment [12], the activity (max response) is -5.41% (inactive).
Regarding `Cc1nc2n(c(=O)c1CCN1CCC(c3noc4cc(F)ccc34)CC1)CCC[C@H]2O`, the Potency entry in experiment [1], in experiment [2] and in experiment [3] was “inactive” each time. The activity (max response) in experiment [12] is 4.14% (inactive).
On to `O=C(O)[C@@H](O)[C@H](O)[C@H](O)[C@@H](O)C(=O)O`, for which the Potency entry in experiment [1], in experiment [2] and in experiment [3] was “inactive” throughout. The activity (max response) in [12] is 9.05% (inactive).
For `O=S(=O)(O)NC1CCCCC1`, the Potency result in experiment [1], in [2] and in experiment [3] was “inactive” in each case. The activity (max response) in [12] is 6.85% (inactive).
With `Cn1cc(-c2ccc3c(c2)CCN3C(=O)Cc2cccc(C(F)(F)F)c2)c2c(N)ncnc21`, the Potency entry in experiment [1] was “inactive”. Moreover, the Potency in [2] was 0.731 µM (active); in experiment [3], 2.06 µM (active) and 4.68 µM (active). The activity (max response) in [12] was -1.75% (inactive).
Regarding `COC(=O)/C=C\C(=O)OC`, the Potency result in experiment [1], in experiment [2] and in [3] was “inactive” in each case. Also, in experiment [12], the activity (max response) was 9.62% (inactive).
Take `O=C(Oc1ccccc1C(=O)O)c1ccccc1O`: the Potency result in experiment [1], in experiment [2] and in experiment [3] was “inactive” throughout. Further, the activity (max response) in experiment [12] was -2.11% (inactive).
For the compound `CCOCCn1c(C2CCN(CCc3ccc(C(C)(C)C(=O)O)cc3)CC2)nc2ccccc21`, the Potency result in [1], in [2] and in experiment [3] was “inactive” throughout. In [12], the activity (max response) was 2.01% (inactive).
On to `CN1CC(=O)N/C1=N/C(=O)Nc1cccc(Cl)c1`, for which the Potency result in [1], in experiment [2] and in experiment [3] was “inactive” in each case. For the same compound, the activity (max response) in [12] was 2.23% (inactive).
`Cc1nc(-c2ccc(Cl)cc2)oc1COC(C)(C)C(=O)O`: the Potency entry in experiment [1], in experiment [2] and in experiment [3] was “inactive” each time. In addition, the activity (max response) in experiment [12] is -4.84% (inactive).
